High-throughput results deposited in PubChem BioAssay by National Center for Advancing Translational Sciences (NCATS).
DT40 TDP1 no CPT – qHTS for Inhibitors of human tyrosyl-DNA phosphodiesterase 1 (TDP1): qHTS in cells in absence of CPT; Potency, µM (highest dose often 46.2 µM), for inactives: top-dose activity change, negative = growth inhibition, most hits filed as inhibitors; actives 15% (n = 420,000); DT40 Tdp1-/- hTDP1 cells, no CPT, ATP luminescence, 48 h; AID 686978, 2013; also: potency is read from the fitted curve at half-maximal effect; nearly all actives have a fitted effect of over 55% in size
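No-CPT arm: Tdp1-/-;hTDP1 DT40 cells (400/well) plus compounds, incubated ≥48 hr at 37 °C. Readout CellTiter-Glo luminescence.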
TDP1 cell CPT – DT40-hTDP1 cell growth loss with CPT | chicken DT40 Tdp1-/-;hTDP1 cells + 20 nM CPT, ATP luminescence, 48 h | Potency, µM (titrated, usually from 46.2 µM), for inactives: at the highest dose activity change, negative = growth inhibition, usual class: inhibitors | actives 12% (n = 420,000); also: potency is read from the fitted curve at half-maximal effect; nearly all actives have a fitted effect of over 55% in size
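Chicken DT40 Tdp1-/- cells stably complemented with human TDP1 were seeded at 400 cells/well in medium containing 20 nM camptothecin, exposed to pin-transferred compounds, and grown at 37 °C for at least 48 hr. Viability was read as ATP luminescence.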
HT1080-NT tox – kills 2HG-producing HT-1080-NT fibrosarcoma cells; HT-1080-NT fibrosarcoma viability, CellTiter-Glo ATP luminescence, 48 h; actives 1.6% (n = 360,000); Potency, µM (highest dose often 46.1 µM), without a hit: at the highest dose activity, negative = less viability, usual class: cytotoxic;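 also: NT is the 2HG producing partner of a matched IDH1 knockdown line; potency is read from the fitted curve at half-maximal effect; 0% = DMSO-treated cells and -100% = media-only wells without cells; nearly all actives have a fitted effect of over 55% in size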
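A 48-hour cytotoxicity screen used HT-1080-NT cells plated 2 hours before compound delivery. ATP-based CellTiter-Glo luminescence measured viability, normalized to DMSO and no-cell controls.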
IL1B secr inh – inflammasome signaling inhibition, IL-1 beta readout; THP-1 LPS/ATP IL-1B secretion, AlphaLISA, 16 h; stronger effect = lower value; activity change, % at 57.5 µM; actives 4.7% (n = 360,000); in the data active = activity change below about -50%; inconclusive = mostly about -30% to -49%
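THP-1 cells pretreated 1 hr with compounds (up to 57.5 uM final), then stimulated with LPS (250 ng/mL final) plus ATP (1.25 mM final); secreted IL-1B measured by AlphaLISA after 16 hr, decreased signal indicating inhibition.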
HT1080 IDH1KD tx – HT-1080 IDH1 knockdown cell toxicity (counter line) | Potency, µM (doses to about 46.1 µM), for inactives: at the top dose activity, negative = toxicity, hits mostly cytotoxic | HT-1080 IDH1 knockdown viability, ATP luminescence, 48 h | actives 2% (n = 360,000);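 also: potency is read from the fitted curve at half-maximal effect; 0% = DMSO wells and -100% = cell-free medium wells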
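HT-1080-IDH1KD cells (IDH1 knocked down), 750/well in RPMI with 5% FBS, treated with compound 48 h at 37 degrees C. Viability by CellTiter-Glo luminescence, normalised to DMSO and no-cell wells; concentration-response curves classed.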
The depositor's hits bear a star; ? = inconclusive; . = not tested or not shown; ! = not confirmed by another sample; [ ] = another dose, or the depositor's remark. An excerpt weighted towards active compounds, which were near 19% of everything screened. Unless noted, calls follow the shape of the dose curve; as a rule, active = well fitted curve in the direction sought with a large enough effect; inconclusive = small, poorly fitted or top-dose-only effect, or another doubt; inactive = no such curve, though single readings can be large; an effect the other way counts as inactive or inconclusive. Unless noted, % is scaled to controls: 0 for no effect and ±100 for the full control effect.

SMILES	DT40 TDP1 no CPT	TDP1 cell CPT	HT1080-NT tox	IL1B secr inh	HT1080 IDH1KD tx
Cc1oc2ccc(OC(=O)c3cccs3)cc2c1C(=O)OC(C)C	-5%	?	-1%	-25	10%
Cc1ccc(OCc2ccc(C(=O)NN)o2)cc1C	-8%	5%	-1%	-11	-4%
CCOc1cccc(CN2CCCC(C(=O)c3cccc(C(F)(F)F)c3)C2)c1O (stereo not given)	-6%	-1%	0%	-15	2%
COc1ccc(C2Nc3ccccc3C(=O)N2Cc2ccco2)cc1COc1ccc(F)cc1 (stereo not given)	?	?	0%	-20	-6%
Brc1cccc(-c2nc3cccnc3nc2-c2cccc(Br)c2)c1	16µM*	?	15%	30	13%
Cc1cc(=O)oc2cc(OCC(=O)OCC(=O)N3CCC(C)CC3)ccc12	-13%	-4%	-9%	-60*	2%
CCN(CC)C(=S)SCC(=O)c1ccc(Br)cc1	23µM*	-4%	-1%	-2	0%
Cc1noc(/C=C/N(C)C)c1S(=O)(=O)N1CCCC(C(=O)Nc2ccc(F)cc2F)C1 (stereo not given)	?	?	-13%	0	0%
COc1ccc(-n2nc(-c3ccc(C)cc3)c3cnc4cc(F)c(F)cc4c32)cc1	-15%	-3%	.	.	.
CCc1ccccc1NC(=O)C1=CC(c2ccc(OC)c(OC)c2)=NS(=O)(=O)N1C	-14%	-29%	3%	9	-1%
CSCc1cc(N2CCOCC2)nc(SCc2ccc(Cl)c(Cl)c2)n1	-16%	21µM*	?	-7	?
O=C(CCCN1C(=O)/C(=C/c2ccccc2Cl)SC1=S)Nc1ccccn1	?	?	-2%	-81*	5%
COc1ccc(OC)c(NC(=O)CSc2nccn2-c2cc(C)cc(C)c2)c1	16µM*	15µM*	.	.	.
O=S1(=O)NC(CC2=CCCCC2)C2CCCCC2O1 (stereo not given)	-25%	7.3µM*	29%	13	11%
CCC(=O)OCC(=O)C1(OC(=O)CC)C(C)CC2C3C(Cl)CC4=CC(=O)C=C[C@@]4(C)C3C(O)C[C@@]21C (stereo not given in full)	-1%	-11%	.	.	.
CCOC(=O)c1ccc(CN(Cc2ccc(F)cc2)S(=O)(=O)c2ccc(F)c(C(=O)Nc3cc(Cl)ccc3OC)c2)cc1	-2%	6%	.	.	.
COCCN=C1N[C@@H](c2cccc(C(F)(F)F)c2)C(C(=O)OC)=C(C)N1Cc1ccccc1	10µM*	13µM*	?	-56*	-6%
Cc1cc(Cl)ccc1-c1nc(NCc2ccccc2)nc2ccsc12	?	?	?	0	?
COC(=O)c1sccc1S(=O)(=O)Nc1ccc(N2CCCCC2)cc1	16µM*	?	-11%	-7	-13%
FC(F)(F)Oc1ccccc1C(c1nnnn1-c1ccc2c(c1)OCCO2)N1CCN(C/C=C/c2ccccc2)CC1 (stereo not given)	15µM*	?	-25%	-7	-21%
O=C(CSc1nc2c([nH]c3ccccc32)c(=O)n1-c1ccccc1)Nc1cccc(C(F)(F)F)c1	23µM*	15µM*	.	.	.
CCOC(=O)c1c(NC(=O)c2ccccc2)sc2c(O)c(CN(CC)CC)ccc12	18µM*	23µM*	-4%	0	?
CC1CC(C)CN(CCOc2ccc(Cl)cc2Cl)C1 (stereo not given)	?	?	1%	-68*	-4%
COc1ccc(-c2cnc(OC(C)(C)C)nc2OC(C)(C)C)cc1OC	?	?	-8%	25	-28%
CCOC(=O)COc1ccc(Br)cc1/C=C1\SC(N)=NC1=O	?	-4%	-2%	-5	1%
SMILES	DT40 TDP1 no CPT	TDP1 cell CPT	HT1080-NT tox	IL1B secr inh	HT1080 IDH1KD tx
CCc1ccccc1N(C)C(=O)Cc1c(C(=O)O)c(C)cn1C	-12%	0%	.	.	.
C[C@H](NS(=O)(=O)c1ccc(Cl)cc1)C(=O)OCC(=O)NCCc1ccc(S(N)(=O)=O)cc1	25%	-5%	12%	3	7%
COc1cccc(NC(=O)n2ncc3c(C)cccc32)c1	?	?	?	9	?
CC(C)c1ccc(NC(=O)c2csnn2)cc1	-5%	-26%	2%	-8	5%
Cc1sc2c(c1C)c(=O)n(CCc1ccccc1)c(=O)n2Cc1cccc(F)c1	5.8µM*	?	.	.	.
CCN(CC)c1cc(C)c2cc(NC(=O)c3ccccc3F)ccc2n1	29µM*	21µM*	-11%	-57*	-23%
COc1cccc(CNC(=O)C2CCN(Cc3cc4ccccc4n3Cc3ccc(C)cc3)CC2)c1	21µM*	?	.	.	.
CC(CCc1ccccc1)NC(=O)Cn1c(=O)nc(-c2ccccc2F)c2cc(Cl)ccc21 (stereo not given)	-26%	-8%	.	.	.
CCOc1ccccc1CNS(=O)(=O)c1ccc2c(c1)C(C)(C)C(=O)N2C	23µM*!	?	1%	28	3%
COc1cc(/C=C/C(=O)c2ccc(NS(=O)(=O)c3ccc(C)cc3)cc2)ccc1OC(F)F	18µM*	?	?	-93*	?
COC(=O)c1cc(S(=O)(=O)C(C)C)c(S(C)=O)s1 (stereo not given)	?	-97%	?	-100*	-22%
COc1ccccc1CCn1cnc(-c2ccc(OC)c(OC)c2)c1C(C)C	5.8µM*	8.2µM*	23µM*	-51*	?
CCN1CCSc2ccc(C(=O)NCc3cc(Br)ccc3OC)cc21	?	16µM*	-12%	-23	-13%
COc1ccc(C(c2nnnn2C2CCCCC2)N2CCN(C)CC2)c(OC)c1 (stereo not given)	-20%	-20%	-4%	-3	-9%
Cc1ccc(CN(C)C(=O)c2cccc(S(=O)(=O)N3CCc4ccccc43)c2)cc1	21µM*	?	?	-22	?
Cc1cc(Br)cn2c(Cc3cccc(F)c3)c(C3CCCCC3)nc12	?	?	?	0	?
COc1cccc(OC)c1CN1CCCC(C(=O)c2ccccc2SC)C1 (stereo not given)	21µM*	16µM*	-16%	?	-23%
S=C(NCc1ccco1)Nc1ccc(Oc2ccc(Cl)cc2)cc1	?	?	?	-91*	?
COCc1c(C(=O)NC2CCOC(C)(C)C2)cnn1-c1nccc(-c2cccs2)n1 (stereo not given)	-15%	10%[9.04 µM]	.	.	.
Cc1ccccc1NS(=O)(=O)c1cc(C(=O)NCCSC2CCCCC2)ccc1C	?	?	-29%	-1	?
Cc1ccc2c(c1)CCCN2C(=O)CCc1nc2ccccc2c(=O)[nH]1	?	0.46µM*	8.2µM*	11	?
